# Compounds with a hit are over-represented: about 21% of the library has one in this group of screens.
# Shiga toxin inh – blocks Shiga toxin action in Vero cells. 9.2% of 290,000 active. inhibition, % at 38.7 µM. AID 2315. Vero cells, Shiga toxin protein synthesis inhibition reporter; in the data active = inhibition mostly above about 28%, no sharp cut-off; inactive = mostly below about 43%; note: 0% is about no effect
# Sm TGR inh – blocks Schistosoma mansoni thioredoxin glutathione reductase; purified TGR, DTNB reduction, TNB absorbance 405 nm; Potency, µM (doses to about 114 µM), without a hit: top-dose activity change, negative = inhibition, actives largely listed as inhibitors; 3% of 360,000 active; AID 485364; note: potency is the fitted concentration of half-maximal effect; % is set by controls: 0 for no effect and ±100 for the full control effect; nearly all actives have a fitted effect of over 60% in size
#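 TGR 20 nM + NADPH 100 uM (dispensed conc.), cpd preinc 15 min RT; start with NADPH (500 uM addition) then DTNB (15 mM addition). Kinetic TNB absorbance, 405 nm filter. Four-parameter Hill fit across titration.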
# CHX counter – counter-screen for Shiga toxin inhibitors: cycloheximide protein synthesis inhibition; cell reporter, cycloheximide protein synthesis inhibition counterscreen; max response, %; 12% of 300,000 active; AID 2314; in the data active = max response mostly above about 13%, no sharp cut-off; inactive = mostly below about 14%; note: read at 38.3 µM for the half of the compounds with a filed dose; 0% is about no effect
# Pf growth 96h – P. falciparum growth inhibition at 96 hour, primary screen for plastid delayed-death inhibitors; P. falciparum luciferase reporter growth, 96 h; Potency, µM (highest dose often 28.7 µM), without a hit: top-dose activity change, negative = inhibition, actives largely listed as inhibitors; 6.9% of 320,000 active; note: potency is the fitted concentration of half-maximal effect; % is set by controls: 0 for no effect and ±100 for the full control effect
#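 Cell-based qHTS: luciferase-tagged P. falciparum in erythrocytes (2% hematocrit, 0.05% parasitemia final) incubated with compounds for 96 hours, 37 C, 5% CO2; luciferase detection reagent then added and luminescence measured.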
# NS1 inh – influenza NS1 inhibition | Potency, µM (titrated, usually from 46.1 µM), for the others: at the highest dose activity, positive = more growth | 0.4% of 270,000 active | AID 2326; calls by dose curve; note: potency is the fitted concentration of half-maximal effect; actives are rising curves; nearly all actives have a fitted effect of over 50% in size
#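 Compounds were scored for reversing the slow growth caused by influenza A NS1 in S. cerevisiae, measured by optical density at 600 nm. Assay medium contained 2% galactose at pH 6.0; NS1-free yeast of the same strain were the positive control.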
# Pf growth 48h – inhibits P. falciparum growth in the first generation, 48 h; Potency, µM (highest dose often 28.7 µM), for the others: top-dose activity change, negative = inhibition, most hits filed as inhibitors; 5.9% of 310,000 active; P. falciparum luciferase growth in erythrocytes, 48 h; note: potency is the fitted concentration of half-maximal effect; % is set by controls: 0 for no effect and ±100 for the full control effect
#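 Growth was read as firefly luciferase luminescence after a 48 h, 37 C, 5% CO2 exposure of compounds to reporter-bearing P. falciparum cultures (0.1% parasitemia, 2% hematocrit final) in Albumax-supplemented RPMI 1640.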
# Numbers without * were called inactive; i = inactive; ? = inconclusive; . = no result given; [ ] = remark or other dose. Unless noted, calls come from the whole dose curve; as a rule, active = well fitted curve in the direction sought with a large enough effect; inconclusive = small, poorly fitted or top-dose-only effect, or another doubt; inactive = no such curve, though single readings can be large; an effect the other way counts as inactive or inconclusive.
SMILES,Shiga toxin inh,Sm TGR inh,CHX counter,Pf growth 96h,NS1 inh,Pf growth 48h
CCc1nc2ccccc2c(C(=O)O)c1C,7,-10%,-1,.,9%,6%
COC(=O)C1=C(C#N)NC(C)=C(C(=O)OC(C)C)C1c1cccc([N+](=O)[O-])c1 (stereo unspecified),.,.,.,1.2µM*,.,7.6µM*
COCCCN1C(=O)C2C(C(=O)Nc3cccc(Cl)c3)C3C=CC2(O3)C1C(=O)NC1CCCCC1 (stereo unspecified),15,4%,-5,33%,2%,-19%
Cc1nn(C(C)C(=O)NCCN2CCCCCC2)c(=O)c2nn(-c3ccccc3)c(C)c12 (stereo unspecified),-8,-12%,-6,-20%,9%,19%
CC1CN(C2=NC(=O)/C(=C/c3ccncc3)S2)CC(C)O1 (stereo unspecified),31,-11%,11,?,3%,?
O=C(O)c1ccc(Nc2ccnc3cc(Cl)ccc23)cc1O,.,.,.,.,-3%,.
CCc1ccccc1NC(=O)c1cc2sccc2n1C,42*,7%,49*,0%,-36%,.
CSCC(=O)NC1CCCc2c1cnn2-c1cc(F)cc(F)c1 (stereo unspecified),14,-5%,14*,?,-11%,0%
O=C(CCc1ccccc1)Nc1cc2c(cc1Cl)OCCO2,80*,3%,47*,251%,-6%,156%
O=C(C1CCN(c2nnc(-n3cccc3)s2)CC1)N1CCN(Cc2ccc3c(c2)OCO3)CC1,-2,1%,3,1.5µM*,-30%,?
O=C(NCC(c1ccccc1Cl)N1CCCC1)c1ccc(N2CCCC2=O)cc1 (stereo unspecified),.,5%,.,0%,.,?
COc1ccc(C2(c3ccc(OC)cc3)NC(=O)N(CC(=O)Nc3ccc(OC(F)F)cc3)C2=O)cc1,7,10%,6,?,?,12µM*
Clc1cc(Cl)cc(C2=N[C@@H](Cc3ccccc3)CO2)c1,i,.,6,.,.,.
Cc1cccc(Cn2c(N(C)Cc3ccccc3)nc3c2c(=O)[nH]c(=O)n3C)c1,-3,0%,-4,13µM*,-83%,12µM*
O=C(CSc1ccc(-c2cccs2)nn1)N1CCCCCC1,44*,-11%,20*,?,1%,35%
O=C(Nc1ccc2c(c1)OCCO2)c1cccc(S(=O)(=O)N2CCOCC2)c1,68*,0%,28,.,-13%,79%
COc1ccccc1NC(=O)Cn1c(=O)n(Cc2nc(-c3ccccc3)no2)c(=O)c2ccccc21,.,1%,.,.,.,.
COc1ccc(CCN(C(=O)C(F)(F)F)C(C(=O)NC2CCCCC2)c2ccc(C)s2)cc1 (stereo unspecified),-3,7%,-4,8.3µM*,7%,?
CCN(c1ccc(C(=O)CSc2nnc(C3CC3)n2C2CC2)cc1)S(C)(=O)=O,.,-10%,.,0%,.,?
Cc1c(C(c2cccc([N+](=O)[O-])c2O)c2c(C)n(C)n(-c3ccccc3)c2=O)c(=O)n(-c2ccccc2)n1C,-13,-21%,-4,-16%,11%,50%
COC(=O)c1nn(-c2cccc(C(F)(F)F)c2)c(=O)cc1Sc1ccccn1,-27,0%,-1,37%,-1%,1%
O=C(Nc1cc(Cl)ccc1Cl)c1cc(S(=O)(=O)N2CCCc3ccccc32)ccc1F,.,1%,.,.,.,.
O=C(O)CCc1ccc(-c2cccs2)n1CC1CCCO1 (stereo unspecified),-12,8.9µM*,-4,-3%[5.75 µM],9%,3%
CCC(C)[C@H](NC(=O)N1CC(=O)Nc2ccccc21)C(=O)N1CCC(C(=O)O)CC1 (stereo partly specified),1,1%,-1,1%,-4%,19%
CCn1c(SCc2ccc(C)cc2)nnc1C1CCN(S(=O)(=O)c2ccc(OC)cc2)CC1,-14,0%,-3,4.1µM*,10%,12µM*
SMILES,Shiga toxin inh,Sm TGR inh,CHX counter,Pf growth 96h,NS1 inh,Pf growth 48h
CC(C)Oc1ccc(CCNC(=O)C2CCC(=O)N(Cc3cccc(F)c3)C2)cc1 (stereo unspecified),54,-2%,55*,?,8%,-9%
CC(C)Cc1nc2sc3c(c2c(=O)n1N)CC(C)(C)OC3,4,-4%,-1,-3%,-4%,28%
O=C(C[n+]1ccc(/C=N/O)cc1)NC1CCCCC1,28,0%,-5,-38%,.,10µM*
N#Cc1nc(-c2ccc(OCc3ccccc3)cc2)oc1NCc1ccco1,4,-17%,-5,-9%,-3%,-13%
CCOC(=O)C(=Cc1ccc(F)cc1)C(=O)OCC,-18,16µM*,-6,-18%,-118%,-1%
Cc1ccccc1Nc1c(-c2ccc(N3CCOCC3)cc2)nc2cnccn12,73,-2%,25*,-21%,5%,-11%
O=C(CCl)N1CCN(S(=O)(=O)c2ccc3ccccc3c2)CC1,-3,5.6µM*,-3,?,-2%,?
COc1cc2c(cc1OC)n(CC(=O)c1cccc(Cl)c1)c(=O)n1nc(CCn3nc(C)cc3C)nc21,.,0%,.,.,.,.
COc1ccccc1-c1nc(SCC(=O)NCC2CCCO2)c2c(=O)n(C)c(=O)n(C)c2n1 (stereo unspecified),24,4%,10,?,.,?
COc1ccc(CC2(CO)CCN(S(=O)(=O)c3cccc4cccnc34)CC2)cc1,3,-30%,1,12µM*,1%,-21%
CCCCCCSc1cc(-c2nc3cc(C)ccn3c2NCCCC)ccc1OC,.,5%,.,?,.,9.3µM*
O=C(c1cccs1)N1CCCC(N2CCN(c3cccc(C(F)(F)F)c3)CC2)C1 (stereo unspecified),-7,-10%,-1,-13%,-30%,?
CCOC(=O)Cc1csc(NC(=O)c2ccc(Br)o2)n1,36*,3%,38*,?,-55%,.
COc1ccc(Br)cc1CN1CCN(C(=O)c2cccc(F)c2)CC1,-5,1%,-2,30%,-10%,-18%
COc1ccccc1-c1noc(CSc2nc(N)cc(=O)[nH]2)n1,12,0%,1,-104%,3%,30%
O=C(O)CCCC(=O)N1CCCC1,-2,5%,-3,99%,4%,18%
BrC(=C\c1ccccc1)/C=N/N1CCN(c2ccccc2)CC1,46,-19%,14,22%,-3%,30%
CCOC(=O)c1sc2nc(Cc3ccc(Cl)cc3)[nH]c(=S)c2c1C,-3,0%,-8,?,3%,?
COCC(=O)N1CCC(Oc2ccc(C(=O)NCc3cc(C)no3)cc2)CC1,7,-4%,-1,4.1µM*,?,8%
CCN(CC)S(=O)(=O)c1ccc2nc(NC(=O)c3ccc(Br)o3)sc2c1,.,-12%,.,.,.,.
CC1Sc2ccc(S(=O)(=O)CCC(=O)N3CCN(c4ccccc4F)CC3)cc2NC1=O (stereo unspecified),16,-20%,-1,-26%,9%,?
C=CCNc1nc(-c2sc(NC(C)=O)nc2C)cs1,132*,-12%,41*,-3%,-8%,?
COc1cc(OC)c(C(=O)O/N=C(\N)c2ccccc2)cc1OC,48*,-8%,29*,11%,-3%,?
